The record followed here is the supplement of paper PMC6555819.

In the assay the test system is VDR:RXRa (NR concentration 270 nM, RXRa partner concentration 90 nM). The experiment in a line: PBM binding z-score (relative to random genomic background probes); higher = stronger binding; sequences stand for … in GC…GCGATTGACAGCGTAGAATGAAGG
How it is done: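 Protein-binding microarray (Agilent 4x180K custom design, double-stranded 60-nt probes: 5' GC cap, 34-nt variable region, 24-nt constant primer region; full probe sequence given). Purified or IVT nuclear receptor:RXRα heterodimers (3:1 NR:RXRα, mostly 270:90 nM) or homodimers were incubated for 1 h in PBS with 2% milk and no ligand, then detected with Alexa488 antibodies. Fluorescence from o1-orientation probes (~5 replicates averaged) was converted to z-scores against 500 random hg19 background probes. Variable regions are seed direct-repeat (DR0–DR5) sites, all their single-nucleotide variants and half-site ablations.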
Consider ACTCGGAGGATAAAGGTCAGAGCTACGCCAGTGA, for which the PBM binding z-score stood at 2.36. With ATATGTAGGTCAGGGTCATTCAGAAAGTAGGGAA, the PBM binding z-score was found to be 5.08. GGAACGAGGGCAAAGGTGATAGCATCTGTCGACG displayed a PBM binding z-score of 1.92.

TCATATAGGTTAAAGGTGAAAGTCGGTGTGGTAA: the PBM binding z-score amounted to 3.02.

Consider CTATGTAGGTTAAGAGGGTCATTCAGTTTGAAAG, for which the PBM binding z-score came out at 6.27.

CAAAGTAGGTCAAGGTCAAAGTCGGTTTGTGCCA: the PBM binding z-score stood at 5.27.

In the case of CGAACTAGGTCACCACGACAGTGAAGAGGTTGGA, the PBM binding z-score was found to be 2.04. CCTACTGGGCCACGAAAGGTAATTGATTCAGTGA gave a PBM binding z-score of -0.34. Sequence CGAACTAGGTCGAAGGACAGTGAAAGGCGACGTA had a PBM binding z-score of -0.183.

As to CTATTTAGGTTAAGGGGGTCATTCAGTTTGAAAG, the PBM binding z-score was found to be 7.31. On to CCCAGTAGGTTACGAGGGGGCATTCAGTGCGAAT, for which the PBM binding z-score was 5.29. Turning to CCGAGTAGGTTACGAGGGGGCATTCATTGCGAAT, the PBM binding z-score came to 4.7.

In turn, TAGCCAAGGTCATTCAGGGGCCAGTATAGAAAGC yielded a PBM binding z-score of 5.28. In turn, TCGAGTAGGTTACGGGGGCATTCCGGGATGAAGA gave a PBM binding z-score of 3.83. CTATGTAGGTTAAGGGGGCCATTCAGTTTGAAAG returned a PBM binding z-score of 4.74. For the sequence CCTTACGGGTCACTCCATGTTATAGCATCGGAGT, the PBM binding z-score was 3.02. For CGAACTAGGTCAAAGGACGGTGAAAGGCGACGTA, the PBM binding z-score amounted to 1.12. Sequence CGTCAAAGTTCAACTAAGTTAACGTAAAGCACGC yielded a PBM binding z-score of 5.16. In the case of CTATGTAGGTTAAGGGGGTCATTCCGTTTGAAAG, the PBM binding z-score stood at 7.25. CTATGTAGGTTGAGGGGGTCATTCAGTTTGAAAG displayed a PBM binding z-score of 7. The same measure for CTATGTAGGTTAAGCGGGTCATTCAGTTTGAAAG: 5.74. AGATGTAGGTTAGGGTCATTCAGAAAGTAGGGAA yielded a PBM binding z-score of 4.32. CAAACCAGGTCACGAAAGGTCAAAGTCGAATGAC came in with a PBM binding z-score of 7.16. In turn, CCTAGTTGGTCAGGGGGTCACACACCGGATATGA came in with a PBM binding z-score of 4.94. On to CCTACTGGGCCAAGGTCTTTGATCAGTCAAAGCA, for which the PBM binding z-score was -0.509. Sequence TCGAGTAGGTTACGGTGGCATTCAGGGATGAAGA gave a PBM binding z-score of 0.16.

As for CCGACTGGGGCAACGGTTACCATACTCAGTACGA, the PBM binding z-score was -0.409. For CGAACTAGCTCACCAGGACAGTGAAGAGGTTGGA, the PBM binding z-score is -0.616. Turning to CCTAGCAGACCAATCTGGGTCACTCAAGGCTTGA, the PBM binding z-score worked out at 0.199. Turning to ATATGTAGGTGAAGGGTCATTCAGGTTGGTTCGC, the PBM binding z-score came out at 5.46. Regarding GCTGCTAGGTTAACTGATGGTCAGCTAAAGCTCG, the PBM binding z-score is -0.182. In the case of CGTCCAAGGTCAACAGGTCAGTGAAAGCGACGTG, the PBM binding z-score amounted to 5.16. On to CTATGTAGGTTAAGGGGGTCATTCAGTTTGAAAG, for which the PBM binding z-score turned out to be 7.57. With CCTACTGGGCCAAAGGTCTTTGATTCCAATGCTC, the PBM binding z-score was -0.283. Consider CGAACTAGGTCACCATGACAGTGAAGAGGTTGGA, for which the PBM binding z-score was determined as 1.78. Regarding TTACCAAGGTGAAAGGTCGGTGATGCACGCCTTG, the PBM binding z-score came to 1.38. For TCTAGTTGGTCAAAGGTCAAACACTCGAAATGCG, the PBM binding z-score is 5.41. As for CCTACTGGGCCATGAAAGGTCATTGATTCAGTGA, the PBM binding z-score worked out at 3.82. The same measure for CTATGTAGCTTAAGGGGGTCATTCAGTTTGAAAG: 6.4.

Sequence ATATCTAGGTAAAAGTTCAGTGAATCCCGAGGAT showed a PBM binding z-score of 1.59.
